In paper PMC7819943, “Rice protein-binding microarrays: a tool to detect cis-acting elements near promoter regions in rice”:
Whole data set: some 68,000 sequences, median “fluorescence intensity (a.u.)” near 9,100, cut for the highest 2% near 16,000. What follows is part of a selection rich in the highest values, with near analogues and random picks from the rest.

target: OsWRKY34 (Oryza sativa, UniProt Q0JBA9 1-250); assay: protein-binding microarray (RPBM); PBS, 2% BSA, 51.3 ng/ul salmon testes DNA, 50 uM zinc acetate, 200 nM TF, 25 C, 1 h; high values mean tight binding; conditions: protein: recombinant; tags: N-terminal polyhistidine and DsRed monomer fusion (pET32a); label: CyDye5-dUTP incorporated in the synthesized complementary strand; 3' TTTTT single-stranded linker to array surface; dsDNA, one strand shown
Summary of the method: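 Transcription factors were made in E. coli BL21-CodonPlus as N-terminal fusions to a polyhistidine tag and DsRed, then purified on Ni–NTA. After primer extension with Cy5-dUTP and blocking with 2% BSA, a custom Agilent array was exposed for 1 h at 25 °C to 200 nM protein in PBS, 2% BSA, salmon testes DNA and 50 µM zinc acetate. Washed arrays were scanned on an Axon 4000B, and the binding signal is per-feature fluorescence intensity in arbitrary units.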

OsWRKY34, sequence (Q0JBA9 entry or part of it): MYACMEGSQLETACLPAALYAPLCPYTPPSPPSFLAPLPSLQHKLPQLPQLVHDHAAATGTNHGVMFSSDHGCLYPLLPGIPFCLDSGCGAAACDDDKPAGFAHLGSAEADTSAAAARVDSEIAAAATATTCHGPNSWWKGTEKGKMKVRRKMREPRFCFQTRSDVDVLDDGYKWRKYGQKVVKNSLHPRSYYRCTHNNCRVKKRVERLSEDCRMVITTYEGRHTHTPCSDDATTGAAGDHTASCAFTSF

Going from “TTCATTCATATGGTGTAACTTTTTGTCGCTGTAGGATCGCCGGAGTCACCTAGTGCAG” to “CTTGCTGCCTGGATTTCTCCCTGTTTGCTCCCTGACGGAGCGGAGTCACCTAGTGCAG”, the binding signal rises from 8130 fluorescence intensity (a.u.) to 9470 fluorescence intensity (a.u.).

First: TCCGTGACTATGCTTCTTCTTTTCTTTAATTTTCACCAGACGGAGTCACCTAGTGCAG
Second: AATCAGATGGAGAGTTGGTTATATGGGTGTTTGGAGAGTTCGGAGTCACCTAGTGCAG
The binding signal of the first is higher: 8750 fluorescence intensity (a.u.) for the first, 8410 fluorescence intensity (a.u.) for the second.

First: ATCTCCAAAATCAGTTTAACATCGCCTAATCCACGTCGGTCGGAGTCACCTAGTGCAG
Second: TTTGCGTCGCCTTTCATTTTGGATGTTTCAATTTGAATACCGGAGTCACCTAGTGCAG
The binding signal of the first is lower: 8820 fluorescence intensity (a.u.) for the first, 10400 fluorescence intensity (a.u.) for the second.

Compared with “GGAGCGCTGGGAGGAAGGGCGTAGGGAGGGAGGGGTGAGGCGGAGTCACCTAGTGCAG”, “CTGGGGAGGGCGACGGCGCAGTGCGGGGTGGACGGGAGCGCGGAGTCACCTAGTGCAG” is lower in binding signal: 11600 fluorescence intensity (a.u.) for the first, 8270 fluorescence intensity (a.u.) for the second.

First: GAGCGCGCGCGTTGGGCGGGAGGGGTTTGGTTGGTGAGCGCGGAGTCACCTAGTGCAG
Second: GGAGGAGGGGCGGCGGAGCGGGTGGTGGGGAGGCGACATGCGGAGTCACCTAGTGCAG
The binding signal of the first is lower: 11800 fluorescence intensity (a.u.) for the first, 17900 fluorescence intensity (a.u.) for the second.

Compared with “GTTTTGTTGGGTCGGCGGCGGCGGGTGAGAGTGGAGAATGCGGAGTCACCTAGTGCAG”, “GGCGAAGTGGTGGGTGCGTTGGGGCGAGGCGGAGCGGTGGCGGAGTCACCTAGTGCAG” is lower in binding signal: 12900 fluorescence intensity (a.u.) for the first, 8050 fluorescence intensity (a.u.) for the second.

Compared with “CGTTTGTTGGGTGCGGCGGGCGGGGAGGAGCTCGTGAATGCGGAGTCACCTAGTGCAG”, “GCGCGGCGTTGTTGGGTGTGTTCGTGAATCGGGCGGGATGCGGAGTCACCTAGTGCAG” is lower in binding signal: 19600 fluorescence intensity (a.u.) for the first, 10500 fluorescence intensity (a.u.) for the second.

Compared with “GGTGGAGGAGGTGGGCGGGGAAAGCGGCGACGTGAGGCGGCGGAGTCACCTAGTGCAG”, “GTTGCGGGGTGGGTGGTGGCGTTGCGGGAGGAGGAGGGAGCGGAGTCACCTAGTGCAG” is higher in binding signal: 14400 fluorescence intensity (a.u.) for the first, 23100 fluorescence intensity (a.u.) for the second.

Going from “GTGGGGTGGGTGAGCGGGATGCGGGGCTTAGGCGGGGAAGCGGAGTCACCTAGTGCAG” to “GGACGGCGGCGAGCGGCGAGGAGGAGGCGGGGAGGTGGGACGGAGTCACCTAGTGCAG”, the binding signal falls from 16500 fluorescence intensity (a.u.) to 9580 fluorescence intensity (a.u.).

Going from “CTAATCCCCTCTAGCTAGCCTCTTTTTTCTCCATTTGTTTCGGAGTCACCTAGTGCAG” to “GCCGCCGCCGCCGCCCGCGCCGATCCCCATCCATCCCGCACGGAGTCACCTAGTGCAG”, the binding signal falls from 11100 fluorescence intensity (a.u.) to 8970 fluorescence intensity (a.u.).

Compared with “GGGATGTCTTGGCTTTTTTTTTTTCTTCACCGAGCAATCGCGGAGTCACCTAGTGCAG”, “GGTTAGAGATACATACATATTATACCTGATTCACCTCACTCGGAGTCACCTAGTGCAG” is lower in binding signal: 13400 fluorescence intensity (a.u.) for the first, 8060 fluorescence intensity (a.u.) for the second.

Compared with “CTTCTTCGATCTCCGGCAATCGCTCCATCGATCGGCGCTTCGGAGTCACCTAGTGCAG”, “TTTTTTCTGTAAGGTGTCATATTTCTTCAATTGATGGATACGGAGTCACCTAGTGCAG” is lower in binding signal: 8370 fluorescence intensity (a.u.) for the first, 8340 fluorescence intensity (a.u.) for the second.

Compared with “GGCTTCAGTATGAATTCTTACACAACCGTTGGTGTGCTACCGGAGTCACCTAGTGCAG”, “ACCCTCGGACCGGTTTTTTTACTATGCCTCAAACATGTTCCGGAGTCACCTAGTGCAG” is higher in binding signal: 9250 fluorescence intensity (a.u.) for the first, 9800 fluorescence intensity (a.u.) for the second.

Compared with “ATCCCTCTGGTCGTCTCCTACCTCTCGGTTTCTTCACCCTCGGAGTCACCTAGTGCAG”, “TTTTTTCGGTCTCGGTATCGGTCTTTTCGGTTCGATCTTACGGAGTCACCTAGTGCAG” is lower in binding signal: 14600 fluorescence intensity (a.u.) for the first, 8400 fluorescence intensity (a.u.) for the second.

First: CGTACTGGGCTGGGCTGGGCTGGGATTCAACCGAACGGGGCGGAGTCACCTAGTGCAG
Second: CACTATCGGCAGTGCAGCCGGCGGCTGGGGCGGGGAGTACCGGAGTCACCTAGTGCAG
The binding signal of the first is higher: 20400 fluorescence intensity (a.u.) for the first, 9540 fluorescence intensity (a.u.) for the second.

Going from “GGTGGCGGTTGCGGGTGGAGGGCCGCGGCGGTGCGACGAACGGAGTCACCTAGTGCAG” to “GGCCGGCGGGTGGCCGGGTGGGGAGGAGGTCGGCAGGGCGCGGAGTCACCTAGTGCAG”, the binding signal rises from 8480 fluorescence intensity (a.u.) to 9780 fluorescence intensity (a.u.).

Compared with “AAGTGCTCGATCGGGAGCGGTGGTGGTGGTGGGGAGAGAGCGGAGTCACCTAGTGCAG”, “GCGGCGTTGCGGATGGGGACGGGGACGGGGACGGCGGCGACGGAGTCACCTAGTGCAG” is lower in binding signal: 11300 fluorescence intensity (a.u.) for the first, 10400 fluorescence intensity (a.u.) for the second.

Compared with “ATCACGGAGGAGGCGTTCGGGGAGGGAGGGTGGGGCGCGCCGGAGTCACCTAGTGCAG”, “GTGGGGCGGTGGCTGCTGCATTGCATTGGGCGGGAGAGATCGGAGTCACCTAGTGCAG” is lower in binding signal: 24400 fluorescence intensity (a.u.) for the first, 17200 fluorescence intensity (a.u.) for the second.

Going from “GTAGGGGCGGGAGGGGAGGCGTGGTGGCGCCGGGCCGGCGCGGAGTCACCTAGTGCAG” to “ACTAGTGGGCTGCTTGGGTGGGGAGCCCGGGCCGGCAGATCGGAGTCACCTAGTGCAG”, the binding signal falls from 14900 fluorescence intensity (a.u.) to 12000 fluorescence intensity (a.u.).

First: ACGGTGCCGAACGAGCTTGGGGATGGGGACGGCGGCGGGGCGGAGTCACCTAGTGCAG
Second: GCGGCTGGGGTTGCGGTGCAATCTGGGGCGGGGATGCGAACGGAGTCACCTAGTGCAG
The binding signal of the first is lower: 10200 fluorescence intensity (a.u.) for the first, 17100 fluorescence intensity (a.u.) for the second.

Compared with “CAATTTCCATGGTTTTCTTAGCATTCTCGTCTCTAGTATTCGGAGTCACCTAGTGCAG”, “AAACCCTAGCTCCGGATTCTTCTCCTCTCCTCCTTTCTTCCGGAGTCACCTAGTGCAG” is lower in binding signal: 9610 fluorescence intensity (a.u.) for the first, 8070 fluorescence intensity (a.u.) for the second.
